The source of these data is the supplement of paper PMC4894684.

Structures can show the parent of a compound that is named as a salt. ± gives the standard deviation of the averaged measurements.

The assay deals with Toxoplasma gondii RH (in HFF). Description: parasite growth relative to the screen mean (all compounds = 100%); higher = less inhibition of parasite growth. Conditions: 5 µM; 72 h; oxygen 21 %. In short, it runs like this: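 Growth values are relative to the mean of the whole screen and averaged over duplicate screens, with all compounds together set to 100%. Parasites (RH β-Gal–GFP Toxoplasma, MOI 1:5) were added within 2 h of pinning compounds at 5 µM final onto confluent human foreskin fibroblasts and grown 72 h at 21% O2. Parasite number came from CPRG β-Gal readings against in-plate standard curves.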
`N[C@H](C(=O)O)c1ccc(O)c(C(=O)O)c1` [(S)-3-Carboxy-4-hydroxyphenylglycine] showed a parasite growth of 153 ± 9.2%.
`O=C1Cc2c([nH]c3ccc(Br)cc23)-c2ccccc2N1` [Kenpaullone]: the parasite growth came out at 100 ± 12%.
`O=C(NCCCN1CCCCCC1)C(c1ccccc1)C1CCCCC1` (centres undefined) had a parasite growth of 83 ± 2.4%.
Under `CC1OC2(CS1)CN1CCC2CC1` (centres undefined) [Cevimeline hydrochloride] stands 148 ± 82%; under `O=c1c(O)c(-c2ccc(O)cc2)oc2cc(O)cc(O)c12` [Kaempferol], 155 ± 7.1%; under `O=C(Nc1ccccc1)C12CC1C(=NO)c1ccccc1O2` (centres undefined), 77.3 ± 29%.
Under `Cc1cccc(C)c1OCC(C)N` (centres undefined) [Mexiletine hydrochloride] stands 141.59 ± 0.025%; under `c1cnc(N2CCN(Cc3ccc4c(c3)OCO4)CC2)nc1` [Piribedil], 70.3 ± 8.6%; under `CCn1c(=O)[nH]c2cc(Cl)c(Cl)cc21`, 89.8 ± 61%.
Under `CN(C)C(=O)n1nnnc1Cc1ccc(-c2ccccc2)cc1` stands 84.9 ± 38%.
For the molecule `Cc1cc(F)c(Nc2ncnc3cc(OCc4ccccc4)ccc23)cc1O`, the parasite growth came out at 11.2 ± 13%.
Regarding `CC(C)NCC(O)COc1cccc2ccccc12` (centres undefined) [Propranolol hydrochloride], the parasite growth was found to be 99.4 ± 14%.
Regarding `NC(=O)N1C(=O)/C(=C(\O)c2cccs2)c2cc(Cl)ccc21` [Tenidap], the parasite growth is 134 ± 18%.
The molecule `CN(C)CCCn1cc(C2=C(c3c[nH]c4ccccc34)C(=O)NC2=O)c2ccccc21` yielded a parasite growth of under 0%.
Under `CN(C)CCC1(c2ccc(Cl)cc2)Cc2ccccc2C(=O)O1` (racemic) [(±)-AC 7954 hydrochloride] stands 98.7 ± 67%.
Molecule `Cc1cccc(C(=O)NCN2CCN(c3ccccc3C#N)CC2)c1` came in with a parasite growth of 133 ± 7.4%.
Molecule `CN(C)CCCN1c2ccccc2CCc2ccc(Cl)cc21` [Clomipramine hydrochloride] displayed a parasite growth of 38.4 ± 2.9%.
`COP(=O)(OC)OC(c1ccc(Cl)cc1)P(=O)(OC)OC` (centres undefined) showed a parasite growth of 79.4 ± 28%.
`CCc1ccc2c(-c3cccc(Cl)c3)nc(=O)n(CC)c2n1` returned a parasite growth of 152 ± 17%.
To `O=C(OCCN1CCOCC1)C1(c2ccccc2)CCCCC1` [PRE-084 hydrochloride] belongs 99.6 ± 19%.
In turn, `N[C@@H](C(=O)O)c1ccc(C(=O)O)c(C(=O)O)c1` had a parasite growth of 117 ± 7.7%.
In the case of `NS(=O)(=O)c1cccc2c1c([N+](=O)[O-])cc1nc(O)c(O)nc12`, the parasite growth amounted to 144 ± 9.6%.
The molecule `c1ccc(C(O[C@@H]2CCCN(CCc3ccc4c(c3)OCO4)C2)c2ccccc2)cc1` [Zamifenacin fumarate] had a parasite growth of 128 ± 20%.
Turning to `Nc1ncnc2n[nH]c(Nc3ccc(F)cc3)c12`, the parasite growth was 94.4 ± 26%.
In turn, `CC(C)Oc1cccc(-n2c(CCc3c[nH]c4ccc(Br)cc34)nc3ccccc3c2=O)c1` yielded a parasite growth of 55.84 ± 0.023%.
Molecule `CC(Oc1ccc(O)cc1)(P(=O)(O)O)P(=O)(O)O` returned a parasite growth of 101 ± 21%.
To `CCC(CC)(CC(=O)Nc1cccc(/C=C/c2nc(C3CCC3)cs2)c1)C(=O)O` [Cinalukast] belongs 115 ± 12%.
Turning to `CC(CCCCC(=O)Nc1ccc(C(F)(F)F)cc1)NCCc1cnc[nH]1` (centres undefined) [HTMT dimaleate], the parasite growth was found to be 95.1 ± 7.2%.
Molecule `Nc1nc2c(cnn2CCc2ccccc2)c2nc(-c3ccco3)nn12` yielded a parasite growth of 100 ± 39%.
Molecule `CC(C)(C)NC[C@H](O)COc1nsnc1N1CCOCC1` [(S)-Timolol maleate] yielded a parasite growth of 119 ± 1.7%.
Take `CC#C[C@]1(O)CC[C@H]2[C@@H]3CCC4=CC(=O)CCC4=C3[C@@H](c3ccc(N(C)C)cc3)C[C@@]21C` [Mifepristone]: the parasite growth is 135 ± 14%.
Regarding `CCCCCCCCc1ccc(-c2ccc(C(=O)O)cc2)cc1`, the parasite growth came out at 111 ± 17%.
Take `CCSC(=N)N` [EIT hydrobromide]: the parasite growth worked out at 166 ± 23%.
In turn, `O=C(/C=C/c1ccc(O)c(O)c1)O[C@H](Cc1ccc(O)c(O)c1)C(=O)O` [Rosmarinic acid] registered a parasite growth of 110 ± 5.5%.
As to `NC(=O)c1ccc2[nH]ccc2c1`, the parasite growth turned out to be 91.2 ± 12%.
Molecule `COc1cc(OC)c(C(=O)CCCCN2CCC3(CC2)NC(=O)NC3=O)cc1NS(=O)(=O)c1ccc(C(F)(F)F)cc1` had a parasite growth of 109 ± 11%.
On to `COC(=O)C1=C(C)NC(C)=C([N+](=O)[O-])C1c1ccccc1C(F)(F)F` (racemic), for which the parasite growth stood at 167 ± 8.8%.
Molecule `COc1cccc(CCc2ccccc2OCC[C@@H]2C[C@@H](O)CN2C)c1` displayed a parasite growth of 53.4 ± 25%.
For the molecule `CCN(CC)c1ccc(/C=N/NC(=O)c2ccc(O)cc2)cc1`, the parasite growth is 115 ± 28%.
